Reference: the supplement of paper PMC9694430

Legend:
Assay in all cases: thermal shift delta Tm vs DMSO control; higher = stronger stabilization (binding)
Settings in all cases: 12.5 µM; protein concentration 2 µM
[1] = test system: LOC_OS04G57630-cb004
Procedure, shortened: (§1)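 Thermal shift values come from differential scanning fluorimetry on purified rice kinase domains made in E. coli, with melting temperatures obtained from Boltzmann fits. Samples of 19.5 μl held 2 μM kinase, 100 mM potassium phosphate pH 7.5, 150 mM NaCl, 10% glycerol, 5 × SYPRO Orange and compound in DMSO, and were heated from 25°C to 95°C at 0.05°C/s. Each shift is a triplicate mean relative to the DMSO-only protein sample.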

[2] = test system: LOC_OS05G07850-cb002
Procedure, shortened: as §1

[3] = test system: LOC_OS05G16824-cb004
Procedure, shortened: as §1

[4] = test system: LOC_OS05G28520-cb001
Procedure, shortened: as §1

[5] = test system: LOC_OS05G30820-cb001
Procedure, shortened: as §1

[6] = test system: LOC_OS05G43570-cb004
Procedure, shortened: as §1

[7] = test system: LOC_OS06G16330-cb003
Sequence of LOC_OS06G16330-cb003 (as listed by the source): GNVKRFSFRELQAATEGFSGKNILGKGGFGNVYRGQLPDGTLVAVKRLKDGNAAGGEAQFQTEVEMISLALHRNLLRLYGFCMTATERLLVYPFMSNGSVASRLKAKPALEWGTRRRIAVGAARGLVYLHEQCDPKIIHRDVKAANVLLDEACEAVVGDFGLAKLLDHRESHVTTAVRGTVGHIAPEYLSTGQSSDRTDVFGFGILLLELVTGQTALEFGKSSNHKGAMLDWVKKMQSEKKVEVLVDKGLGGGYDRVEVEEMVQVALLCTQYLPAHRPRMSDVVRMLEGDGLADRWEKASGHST
Procedure, shortened: as §1

[8] = test system: T1, LOC_OS06G22820-cb001
T1 sequence (whole entry): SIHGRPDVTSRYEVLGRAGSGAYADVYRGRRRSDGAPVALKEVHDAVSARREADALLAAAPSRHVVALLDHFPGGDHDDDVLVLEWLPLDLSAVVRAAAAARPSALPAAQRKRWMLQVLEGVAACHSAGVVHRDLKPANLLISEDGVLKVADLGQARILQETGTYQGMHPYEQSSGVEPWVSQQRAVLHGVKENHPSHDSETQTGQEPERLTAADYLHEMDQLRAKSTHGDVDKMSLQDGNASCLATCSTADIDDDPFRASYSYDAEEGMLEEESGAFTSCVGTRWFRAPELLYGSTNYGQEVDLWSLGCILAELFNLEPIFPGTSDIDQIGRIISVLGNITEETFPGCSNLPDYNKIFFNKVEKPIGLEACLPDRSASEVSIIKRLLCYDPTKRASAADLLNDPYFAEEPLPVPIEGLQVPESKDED
Procedure, shortened: as §1

[9] = test system: LOC_OS07G06570-cb004
Procedure, shortened: as §1

[10] = test system: LOC_OS07G07230-cb001
Procedure, shortened: as §1
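Also: purified Escherichia coli-expressed rice kinase domain construct.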

SMILES	thermal shift delta Tm [1] [°C]	thermal shift delta Tm [2] [°C]	thermal shift delta Tm [3] [°C]	thermal shift delta Tm [4] [°C]	thermal shift delta Tm [5] [°C]	thermal shift delta Tm [6] [°C]	thermal shift delta Tm [7] [°C]	thermal shift delta Tm [8] [°C]	thermal shift delta Tm [9] [°C]	thermal shift delta Tm [10] [°C]
CC(C)[C@H](CO)Nc1nc(Nc2cccc(Cl)c2)c2ncn(C(C)C)c2n1 [Purvalanol A]	1.65	4.54	10.1	1.68	2.51	0.79	2.99	0.25	0.14	-0.31
Cc1cccc(Nc2nc(NC3CCCCC3N)ncc2C(N)=O)c1 (stereo not given)	0.83	7.79	5.17	0.36	2.02	0.63	6.85	0.81	1.04	0.47
Nc1ncnc2n[nH]c(Nc3ccc(F)cc3)c12	-0.19	8.51	1.59	0.61	0.77	0.52	2.45	0.73	1.75	0.82
OC(c1cc(-c2ccc(Cl)cc2)nc2ccccc12)C1CCCCN1 (stereo not given) [Vacquinol-1]	0.38	3.49	1.23	0.66	0.43	0.64	0.55	0.46	0.14	-0.36
CC(C)(C)c1nc(-c2ccc(NC(=O)Nc3cccc(C(F)(F)F)c3)c3ccccc23)c2c(N)nccn12 [kira6]	1.93	6.62	9.24	0.74	0.66	3.12	4.28	0.73	0.73	0.14
CS(=O)(=O)c1cccc(CNc2nc(Nc3ccc4c(c3)CCC(=O)N4)ncc2C(F)(F)F)c1	1.7	8.91	11.1	1.18	2.8	0.96	6.92	0.35	0.43	-0.39
CC1Oc2cc(cnc2N)-c2c(nn(C)c2C#N)CN(C)C(=O)c2ccc(F)cc21 (stereo not given)	0.38	2.16	-1.64	0.23	0.66	0.83	10.9	0.16	0.86	0.75
CCN1/C(=C/C(C)=O)Sc2ccc(OC)cc21	-0.02	2.71	0.06	0.32	0.33	0.34	-0.18	0.54	0.57	0.23
Cc1cc(Nc2ncnc3ccc(NC4=NC(C)(C)CO4)cc23)ccc1Oc1ccn2ncnc2c1 [Irbinitinib (ARRY-380, ONT-380)]	0.3	0.8	-0.96	0.07	0.07	0.33	-0.51	0.49	1.27	0.02
CN1CCN(c2ccc3nc(-c4c(N)c5c(F)cccc5[nH]c4=O)[nH]c3c2)CC1 [Dovitinib (TKI-258, CHIR-258)]	1.24	6.74	12.6	1.08	0.71	0.77	3.64	0.56	1.13	0.36
O=C(c1ccc(Nc2nccc(-c3cc4ccccc4s3)n2)cc1)N1CCC(N2CCCC2)CC1 [IKK-16 (IKK Inhibitor VII)]	5.63	15.2	7.99	1.89	0.77	-0.31	9.02	0.14	0.72	0.03
O=c1cc(N2CCOCC2)oc2c(-c3cccc4c3sc3ccccc34)cccc12	-0.76	0.31	-2.7	0.25	0.1	-0.66	-1.48	0.17	0.25	-0.42
CC(C)(CO)n1cc(C(=O)c2cncc(NC(=O)Cc3ccc(Cl)cn3)c2)c2cnc(N)nc21	0.34	5.09	-0.67	0.14	0.02	0.18	2.22	0.45	1.47	0.34
COc1ccc(C(=O)Nc2sc3c(c2C(N)=O)CCCC3)cc1OC	0.24	5.8	-1.08	0.65	0.5	0.59	5.12	0.46	1.73	0.5
O=c1cc(N2CCOCC2)oc2c1ccc1ccccc12	0.45	0.96	1.86	0.42	0.43	0.67	-3.55	0.23	0.63	0.36
NC(=O)c1ncn([C@@H]2O[C@H](CO)[C@@H](O)[C@H]2O)c1N [AICAR (Acadesine)]	0.05	0.57	-1.12	-0.02	0.45	0.5	0.02	0.92	1.07	-0.25
CN1CCN(c2ccc(-c3ccncc3-c3cc(F)c(O)c(F)c3)cc2)CC1	0.24	3.75	-0.65	0.95	0.41	0.25	1.09	0.54	0.48	0.18
CC(C)n1nc(-c2cc3cc(O)ccc3[nH]2)c2c(N)ncnc21 [Torkinib (PP242)]	0.41	5.09	-3.24	0.21	0.67	0.33	1.93	0.42	0.62	0.14
Oc1cc(O)cc(/C=C/c2ccc(O)c(O)c2)c1 [Piceatannol]	0.71	2.79	-0.53	1.37	0.74	0.72	1.4	0.94	0.43	0.27
